PKA-R1A activ – PKA-R1A complex activation | P00514+P68181 | AID 504707 | activation, % at 11.4 µM | PKA-R1A dissociation, Cy5-IP20 fluorescence polarization; scaled: DMSO 0%, 113 µM cGMP 100% | 0.083% of 340,000 active;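 active = percent activation above the mean of all tested compounds plus 3 SD, cut at about 19% in these data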;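 also: higher means more PKAc released from R1A so a rise in polarization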
Neddyl block – cullin neddylation inhibition. AID 651699. TR-FRET cullin neddylation, biochemical. inhibition, % at 25 µM. 0.58% of 360,000 active. P61081+Q13564; in the data active = inhibition above about 36%
PKA-R2B activ – activates the human PKA-R2B holoenzyme complex; AID 504700; P22694+P31323; PKA-R2B holoenzyme dissociation, Cy5-IP20 fluorescence polarization; R2B truncated from residue 108, S112A mutant; 0% DMSO only, 100% 113 µM cGMP; 0.079% of 340,000 active; activation, % at 11.4 µM;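 active = activation above a cutoff set at the mean over all compounds plus 3 SD, cut at about 18% in these data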;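 also: higher means more holoenzyme dissociation and a rise in polarization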
Rpn11 block – blocks the human proteasome subunit Rpn11; O00487; human 26S proteasome, Ub4-pepOG fluorescence polarization; 20S core pre-blocked with epoxomicin; calls only at 20 µM; 0.59% of 360,000 active; AID 588493;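 active = inhibition at 20 µM, scaled to each plate's controls, above about 33%, limit read from the data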
Rpn11 confirm – confirmation of human proteasome Rpn11 inhibitors. shares compounds with Rpn11 block. purified human 26S proteasome, Ub4-pepOG fluorescence polarization; proteasome pretreated with epoxomicin. inhibition, % at 20 µM. 29% of 1,900 active
MMP-2 counter – blocks human MMP-2, flagging nonselective RPN11 hits. recombinant MMP-2, FRET peptide cleavage fluorescence. 4% of 1,900 active. shares compounds with Rpn11 block. inhibition, % at 20 µM;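 also: human MMP-2 activated beforehand with APMA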
Thrombin inh – counter-screen for RPN11 inhibitors: inhibition of bovine thrombin; shares compounds with Rpn11 block; bovine thrombin cleavage of Ub4-pepOG, fluorescence polarization; inhibition, % at 20 µM; 13% of 1,900 active; AID 602333;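 active = mean inhibition at least 40% at 20 µM, or signal 3 deviations below plate average, so some actives read negative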
Target sequence (P00735 whole entry, looked up): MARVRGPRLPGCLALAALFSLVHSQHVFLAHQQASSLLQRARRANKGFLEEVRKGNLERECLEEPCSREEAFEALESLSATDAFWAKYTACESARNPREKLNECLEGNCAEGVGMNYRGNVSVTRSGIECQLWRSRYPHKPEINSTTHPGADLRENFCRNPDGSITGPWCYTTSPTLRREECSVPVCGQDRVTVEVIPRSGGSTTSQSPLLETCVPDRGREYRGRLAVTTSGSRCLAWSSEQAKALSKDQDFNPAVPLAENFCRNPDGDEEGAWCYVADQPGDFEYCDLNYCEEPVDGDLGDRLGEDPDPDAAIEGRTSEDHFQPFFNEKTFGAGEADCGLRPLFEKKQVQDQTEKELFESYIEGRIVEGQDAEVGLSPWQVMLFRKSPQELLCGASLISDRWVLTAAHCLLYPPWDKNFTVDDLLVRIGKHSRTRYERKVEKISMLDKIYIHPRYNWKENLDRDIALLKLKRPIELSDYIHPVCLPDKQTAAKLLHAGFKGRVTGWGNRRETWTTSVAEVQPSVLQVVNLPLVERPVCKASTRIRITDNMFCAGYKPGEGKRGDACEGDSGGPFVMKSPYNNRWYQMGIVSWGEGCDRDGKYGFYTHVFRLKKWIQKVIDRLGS
Of the large screens only hits and unclear results are named; the others gave an inactive call (follow-up assays come after a bar, where shown). Shown are actives, neighbours in structure and some others; about 1.3% of the full set was active somewhere. Rule as the data show it, unless noted: active = inhibition above about 40%; inactive = the rest.

N/C(=N\O)c1ccccc1-n1cccc1	none
Cc1ccc2[nH]c(O)c(N=Nc3nc4ccccc4s3)c2c1	none
Cc1ccccc1N=Cc1cc2c(cc1O)OC(N)=C(C#N)C2c1ccccc1 (stereo not drawn)	Rpn11 block active | Rpn11 confirm 95.8 | MMP-2 counter inactive | Thrombin inh 93.2
Cc1cc(-c2ccc(S(=O)(=O)N(C)c3ccc(C)c(C)c3)s2)on1	Rpn11 block active | Rpn11 confirm 43 | MMP-2 counter inactive | Thrombin inh 40
Cc1ccc(S(=O)(=O)N2CCCCC2)cc1NC(=O)CSc1ncnc2ccccc12	none
O=C(O)c1ccccc1CC(CCc1ccccc1)C(=O)O (stereo not drawn)	none
Cc1ccc([C@@H]2CC(=O)[C@@H]3CN(S(=O)(=O)c4ccc(C)cc4)[C@H](c4ccccc4F)C[C@@H]3N2S(=O)(=O)c2ccc(C)cc2)cc1	Rpn11 block active (no result: PKA-R1A activ, PKA-R2B activ) | Rpn11 confirm inactive | MMP-2 counter inactive | Thrombin inh inactive
C=CCc1cc(/C=C2/NC(=S)NC2=O)cc(OC)c1O	Rpn11 block active | Rpn11 confirm inactive | MMP-2 counter inactive | Thrombin inh inactive
COc1nc(N)c(S(=O)(=O)c2ccccc2)cc1C#N	Rpn11 block active | Rpn11 confirm inactive | MMP-2 counter inactive | Thrombin inh inactive
CCOC(=O)C1CCN(S(=O)(=O)c2cc(Br)cc3c2N(C(C)=O)C(C)C3)CC1 (stereo not drawn)	none
CC1=NN(c2nc(N)nc(/C(C#N)=C/c3ccc([N+](=O)[O-])o3)n2)C(C)(C)C1	Rpn11 block active | Rpn11 confirm inactive | MMP-2 counter inactive | Thrombin inh inactive
COc1ccc2c(c1)CCC1C2=NN(/C(C)=C/C(C)=O)C1c1cccc(F)c1 (stereo not drawn)	Rpn11 block active | Rpn11 confirm inactive | MMP-2 counter inactive | Thrombin inh inactive
CC(C)C[C@H]1CNC(=S)N1C[C@H]1CCCN1C[C@H](Cc1ccccc1)N1C[C@H](CC(C)C)N(CCc2ccccc2)C1=S	none (no result: PKA-R1A activ, PKA-R2B activ)
Clc1ccc(C2Nc3ccccc3-n3cccc32)cc1 (stereo not drawn)	Rpn11 block active | Rpn11 confirm inactive | MMP-2 counter inactive | Thrombin inh inactive
COc1ccc(O)c(C(=O)c2cnn(C(=O)c3ccc(C)cc3)c2)c1	Rpn11 block active | Rpn11 confirm inactive | MMP-2 counter inactive | Thrombin inh inactive
COc1ccc(/C=C2\SC(=S)N(CCCC(=O)Nc3ccc(C(=O)O)cc3)C2=O)cc1OC	Rpn11 block active | Rpn11 confirm 67.2 | MMP-2 counter inactive | Thrombin inh 51.6
CCN(CCO)CC1CCCC2CCCCC21 (stereo not drawn)	none (no result: PKA-R1A activ, PKA-R2B activ, Rpn11 block)
O=c1[nH]c(Cc2ccccc2)nc2scc(-c3ccccc3)c12	none
CCCCN(C(=O)c1cccc(S(=O)(=O)N2CCN(C)CC2)c1)c1c(N)n(CCC)c(=O)[nH]c1=O	none
Cc1ccc2nc(Cl)c(/C=N/n3c(C)nnc3C)cc2c1	none
Cc1nc2c(sc(=S)n2Cc2ccco2)c(=O)n1CC(=O)Nc1cc(F)ccc1F	none
O=C(CCOc1ccccc1)Nc1ccccc1[N+](=O)[O-]	Rpn11 block active | Rpn11 confirm inactive | MMP-2 counter inactive | Thrombin inh inactive
S=c1[nH]nc(-c2ccncc2)n1/N=C/C=C/c1ccco1	none
COc1ccc(CN(CCN)C2CC(C)N(C)CC2C)cc1 (stereo not drawn)	none
O=C(COc1ccccc1)NCC(=O)N/N=C/c1ccccc1	none
COCC(C)NC(=O)CCSc1nc(-c2ccc(OC)cc2)cc(C(F)(F)F)n1 (stereo not drawn)	Rpn11 block active | Rpn11 confirm inactive | MMP-2 counter inactive | Thrombin inh inactive
Cc1ccc(C2CC(=O)C=C(Nc3ccc(Cl)cc3)C2)cc1 (stereo not drawn)	Rpn11 block active | Rpn11 confirm inactive | MMP-2 counter inactive | Thrombin inh inactive
NC1=NC[C@@H](CC2CCCCC2)N1CCc1cc(C(F)(F)F)cc(C(F)(F)F)c1	Rpn11 block active | Rpn11 confirm inactive | MMP-2 counter inactive | Thrombin inh inactive
O=C1c2ccccc2/C(=C\c2ccc(Br)s2)N1c1ccccc1	Rpn11 block active | Rpn11 confirm inactive | MMP-2 counter inactive | Thrombin inh inactive
Cc1cccn2c(CN3CCNC(=O)CC3)c(C(=O)N(C)CCc3ccccc3)nc12	none
COCCn1c(SCc2nc3scc(-c4ccc(Cl)cc4)c3c(=O)[nH]2)nnc1-c1cccc(C)c1	Rpn11 block active | Rpn11 confirm inactive | MMP-2 counter inactive | Thrombin inh inactive
CC1=CN2C(=N)/C(=C/c3ccc(Sc4ccc(C)cc4)o3)C(=O)N=C2S1	Rpn11 block active | Rpn11 confirm inactive | MMP-2 counter inactive | Thrombin inh inactive
Cc1cc(N2CCCC2)ccc1/C=N/n1cnnc1	Rpn11 block active | Rpn11 confirm inactive | MMP-2 counter inactive | Thrombin inh inactive
CCOc1ccc(C2C(C(=O)c3ccc(C)o3)=C(O)C(=O)N2c2nc(C)c(C(=O)OC)s2)cc1 (stereo not drawn)	Rpn11 block active | Rpn11 confirm inactive | MMP-2 counter inactive | Thrombin inh inactive
CCOc1ccc(NC(=O)CSc2nc(=O)n(CCCN3CCOCC3)c3c2CCC3)cc1	none
CC(C)=CCC/C(C)=C/CNC(=O)C[C@H]1C[C@H](C(=O)N2CCCCC2)[C@@]2(CCc3ccccc3)c3[nH]c4cc(-c5ccco5)ccc4c3CCN2C1=O	Rpn11 block active (not shown: Neddyl block) | Rpn11 confirm inactive | MMP-2 counter inactive | Thrombin inh inactive
Cc1nnc(SCc2nc3scc(-c4ccccc4)c3c(=O)[nH]2)s1	Rpn11 block active | Rpn11 confirm 42 | MMP-2 counter inactive | Thrombin inh inactive
O=C(O)CCCCN1C(=O)/C(=C\c2ccc(OCc3ccccc3)c(OCc3ccccc3)c2)SC1=S	Rpn11 block active | Rpn11 confirm 43.2 | MMP-2 counter inactive | Thrombin inh inactive
O=C(CSc1ccc(-c2ccc(F)cc2)nn1)NCC1CCCO1 (stereo not drawn)	none
COC(=O)C(Sc1ccc(Cl)cc1)C1SC(=S)N(Cc2ccccc2)C1=O (stereo not drawn)	Rpn11 block active | Rpn11 confirm inactive | MMP-2 counter inactive | Thrombin inh inactive
O=C(NC(=S)Nc1ccccc1O)c1cncc(Br)c1	Rpn11 block active | Rpn11 confirm inactive | MMP-2 counter inactive | Thrombin inh inactive
CCc1ccc2[nH]c(=O)c(C(c3nnnn3CC3CCCO3)N3CCN4CCCC4C3)cc2c1 (stereo not drawn)	Rpn11 block active | Rpn11 confirm inactive | MMP-2 counter inactive | Thrombin inh inactive
N#Cc1nc(-c2ccccc2)oc1N1CCCCC1	none (not shown: Neddyl block)

Screening data (PubChem BioAssay)
